Experimental data taken from PubChem BioAssay (NCI).
Compounds without any hit were thinned out: in the full panel of roughly 79,000, 15% have a hit. Activity calls are given as the source filed them. Rule as the data show it: active = growth inhibition above about 70%; inactive = the rest.

Key:
[1] = NCI Yeast Anticancer Drug Screen. Data for the wt2 strain (AID 169); settings: S. cerevisiae wt2 strain growth inhibition, hits give high values
Outline: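 Growth of compound-treated yeast is measured and expressed as inhibition relative to vehicle-only controls.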

[2] = NCI Yeast Anticancer Drug Screen. Data for the mlh1 strain (AID 171);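 also: 0% = growth of vehicle-treated control cultures of the same strain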; settings: S. cerevisiae mlh1 strain growth inhibition, hits give high values
Outline: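 Test agents were incubated with yeast bearing a defined DNA damage repair or cell cycle control alteration; values are growth inhibition normalised to vehicle-treated cultures.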

[3] = NCI Yeast Anticancer Drug Screen. Data for the sgs1 strain (AID 173);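 also: 0% = growth of vehicle-only control cultures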; settings: S. cerevisiae sgs1 mutant, hits give high values
Outline: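 Strain with an altered DNA repair or cell cycle pathway exposed to compound. Growth then measured. Value = inhibition versus vehicle control.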

[4] = NCI Yeast Anticancer Drug Screen. Data for the mlh1 rad18 strain (AID 175); settings: S. cerevisiae mlh1 rad18 strain growth inhibition, hits give high values
Outline: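 A repair-deficient yeast strain is exposed to test compound, and growth is scored relative to vehicle-treated controls.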

[5] = NCI Yeast Anticancer Drug Screen. Data for the rad18 strain (AID 177); settings: S. cerevisiae rad18 mutant growth inhibition, hits give high values
Outline: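 DNA-repair-defective yeast; compound treatment; growth inhibition scored against vehicle.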

[6] = NCI Yeast Anticancer Drug Screen. Data for the rad52 strain (AID 147);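 also: 0% = growth of vehicle-treated control cultures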; settings: S. cerevisiae rad52 mutant growth inhibition, hits give high values
Outline: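 Growth of repair-deficient yeast cells was compared between compound-treated and vehicle-treated cultures to give percent inhibition.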

[7] = NCI Yeast Anticancer Drug Screen. Data for the wt1 strain (AID 149);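 also: 0% = growth of vehicle-treated wt1 cultures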; settings: S. cerevisiae wt1 strain (SPY 50644) growth inhibition, hits give high values
Outline: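 Each compound is tested on wt1 yeast and the loss of growth versus vehicle gives the inhibition value.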

[8] = NCI Yeast Anticancer Drug Screen. Data for the rad50EPP+ strain (AID 151);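 also: 0% = growth of vehicle-treated control cultures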; settings: S. cerevisiae rad50 mutant strain, hits give high values
Outline: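 Measured: growth inhibition of rad50EPP+ yeast. Reference: vehicle-treated controls. Screen uses strains with defined genetic alterations in DNA damage repair or cell cycle control.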

[9] = NCI Yeast Anticancer Drug Screen. Data for the mgt1 strain (AID 153); settings: S. cerevisiae mgt1 mutant growth inhibition, hits give high values
Outline: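 Compounds were applied to mgt1 mutant yeast, and growth was then compared against vehicle-treated control cultures to give percent inhibition.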

[10] = NCI Yeast Anticancer Drug Screen. Data for the rad50 strain (AID 155);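 also: 0% = growth of vehicle-only cultures of the same strain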; settings: S. cerevisiae rad50 strain growth inhibition, hits give high values
Outline: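 Vehicle-treated cultures provide the reference for the growth inhibition reported for compound-exposed, repair-deficient yeast.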

[11] = NCI Yeast Anticancer Drug Screen. Data for the mec2-1 strain (AID 157); settings: S. cerevisiae mec2-1 strain, hits give high values
Outline: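 Compounds were applied to mec2-1 yeast cells. Their growth was then compared with that of vehicle-treated cultures to give growth inhibition.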

[12] = NCI Yeast Anticancer Drug Screen. Data for the rad14 strain (AID 159);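 also: 0% = growth of vehicle-treated control cultures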; settings: S. cerevisiae rad14 strain growth inhibition, hits give high values
Outline: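 Inhibition of growth is reported for a repair-deficient yeast mutant following compound treatment, calculated relative to cultures that received vehicle.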

[13] = NCI Yeast Anticancer Drug Screen. Data for the sgs1 mgt1 strain (AID 161);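 also: 0% = growth of cultures given vehicle only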; settings: S. cerevisiae sgs1 mgt1 strain, hits give high values
Outline: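 This yeast growth screen uses a strain with defined DNA-repair lesions; compound-treated growth is compared with vehicle-treated growth.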

[14] = NCI Yeast Anticancer Drug Screen. Data for the CLN2oe strain (AID 163);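 also: 0% = growth of vehicle-only control cultures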; settings: S. cerevisiae CLN2oe strain, hits give high values
Outline: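 Cells of an engineered yeast line with disturbed cell-cycle regulation are treated with compound. Inhibition of growth is then calculated relative to the vehicle-treated reference.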

[15] = NCI Yeast Anticancer Drug Screen. Data for the cln2 rad14 strain (AID 165);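 also: 0% = growth equal to vehicle treated cultures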; settings: S. cerevisiae cln2 rad14 strain, hits give high values
Outline: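 Strain: cln2 rad14 yeast, altered in cell cycle control and DNA damage repair. Read-out: growth inhibition vs vehicle.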

[16] = NCI Yeast Anticancer Drug Screen. Data for the bub3 strain (AID 167); settings: S. cerevisiae bub3 mutant strain, hits give high values
Outline: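 Mutant yeast screening strain plus compound; vehicle-treated cultures serve as the 0% inhibition reference.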

[17] = at 5.0 µM (retest, dose inferred, filed as 0.5)
[18] = at 50.0 µM (retest, dose inferred, filed as 5.0)

Measured: growth inhibition

CC(C)(C)N=C(NO)c1ccccc1
active: [3]; at 100.0 µM 76% | [4]; [18] 76% | [4]; at 50.0 µM 81.4% | [5]; at 100.0 µM 82%
inactive: [1]; at 1.2 µM 1% | [1]; at 3.7 µM 1% | [1]; at 11.0 µM 8% | [1]; at 33.0 µM 20% | [1]; at 100.0 µM 67% | [2]; at 1.2 µM 3% | [2]; at 3.7 µM 1% | [2]; at 11.0 µM 7% | [2]; at 33.0 µM 20% | [2]; at 100.0 µM 64% | [3]; at 1.2 µM 1% | [3]; at 3.7 µM 7% | [3]; at 11.0 µM 14% | [3]; at 33.0 µM 39% | [4]; [17] 3% | [5]; at 1.2 µM 1% | [5]; at 3.7 µM -1% | [5]; at 11.0 µM 38% | [5]; at 33.0 µM 38%

CCCC(=O)Oc1c(C)cc([N+](=O)[O-])cc1[N+](=O)[O-]
active: [6]; at 11.0 µM 99% | [6]; at 33.0 µM 97% | [6]; at 100.0 µM 99% | [7]; at 11.0 µM 98% | [7]; at 33.0 µM 99% | [7]; at 100.0 µM 99% | [8]; at 3.7 µM 77% | [8]; at 11.0 µM 94% | [8]; at 33.0 µM 99% | [8]; at 100.0 µM 99% | [9]; at 33.0 µM 99% | [9]; at 100.0 µM 86% | [10]; at 11.0 µM 98% | [10]; at 33.0 µM 99% | [10]; [18] 99% | [10]; at 50.0 µM 99.4% | [10]; at 100.0 µM 99% | [11]; at 11.0 µM 99% | [11]; at 33.0 µM 99% | [11]; [18] 100% | [11]; at 50.0 µM 99.3% | [11]; at 100.0 µM 99% | [12]; at 11.0 µM 96% | [12]; at 33.0 µM 99% | [12]; at 100.0 µM 99% | [13]; [18] 99% | [13]; at 50.0 µM 99.4% | [14]; at 11.0 µM 94% | [14]; at 33.0 µM 99% | [14]; at 100.0 µM 99% | [15]; [18] 97% | [15]; at 50.0 µM 93.5% | [16]; at 11.0 µM 98% | [16]; at 33.0 µM 99% | [16]; [18] 99% | [16]; at 50.0 µM 99.5% | [16]; at 100.0 µM 99% | [1]; at 11.0 µM 98% | [1]; at 33.0 µM 99% | [1]; at 100.0 µM 99% | [2]; at 11.0 µM 99% | [2]; at 33.0 µM 99% | [2]; at 100.0 µM 99% | [3]; at 11.0 µM 99% | [3]; at 33.0 µM 99% | [3]; at 100.0 µM 99% | [4]; [18] 99% | [4]; at 50.0 µM 99.1% | [5]; at 11.0 µM 98% | [5]; at 33.0 µM 99% | [5]; at 100.0 µM 99%
inactive: [6]; at 1.2 µM 4% | [6]; at 3.7 µM 26% | [7]; at 1.2 µM 1% | [7]; at 3.7 µM 0% | [8]; at 1.2 µM 35% | [9]; at 1.2 µM 3% | [9]; at 3.7 µM 11% | [9]; at 11.0 µM 56% | [10]; at 1.2 µM 4% | [10]; at 3.7 µM 25% | [10]; [17] 14% | [11]; at 1.2 µM -1% | [11]; at 3.7 µM 21% | [11]; [17] 33% | [12]; at 1.2 µM 1% | [12]; at 3.7 µM 14% | [13]; [17] 39% | [14]; at 1.2 µM -11% | [14]; at 3.7 µM -2% | [15]; [17] -1% | [16]; at 1.2 µM 12% | [16]; at 3.7 µM 42% | [16]; [17] 40% | [1]; at 1.2 µM 2% | [1]; at 3.7 µM 4% | [2]; at 1.2 µM 2% | [2]; at 3.7 µM 12% | [3]; at 1.2 µM 5% | [3]; at 3.7 µM 27% | [4]; [17] 18% | [5]; at 1.2 µM 5% | [5]; at 3.7 µM 20%

O/N=C\c1c(O)ccc2ccccc12
inactive: [6]; at 1.2 µM -4% | [6]; at 3.7 µM 0% | [6]; at 11.0 µM 7% | [6]; at 33.0 µM 31% | [7]; at 1.2 µM -2% | [7]; at 3.7 µM -5% | [7]; at 11.0 µM 0% | [7]; at 33.0 µM 5% | [7]; at 100.0 µM 22% | [8]; at 1.2 µM 2% | [8]; at 3.7 µM 10% | [8]; at 11.0 µM 19% | [8]; at 33.0 µM 54% | [9]; at 1.2 µM -4% | [9]; at 3.7 µM 1% | [9]; at 11.0 µM 1% | [9]; at 33.0 µM 7% | [9]; at 100.0 µM 52% | [10]; at 1.2 µM 1% | [10]; at 3.7 µM 3% | [10]; [17] -11% | [10]; at 11.0 µM 10% | [10]; at 33.0 µM 42% | [10]; at 50.0 µM 63% | [11]; at 1.2 µM -1% | [11]; at 3.7 µM 0% | [11]; [17] -2% | [11]; at 11.0 µM 2% | [11]; at 33.0 µM 12% | [11]; [18] 20% | [11]; at 50.0 µM 47.4% | [11]; at 100.0 µM 33% | [12]; at 1.2 µM -1% | [12]; at 3.7 µM 0% | [12]; at 11.0 µM 7% | [12]; at 33.0 µM 39% | [13]; [17] -6% | [14]; at 1.2 µM -6% | [14]; at 3.7 µM -6% | [14]; at 11.0 µM -5% | [14]; at 33.0 µM 3% | [14]; at 100.0 µM 28% | [15]; [17] -4% | [15]; [18] 21% | [15]; at 50.0 µM 10.3% | [16]; at 1.2 µM -4% | [16]; at 3.7 µM 0% | [16]; [17] 19% | [16]; at 11.0 µM 2% | [16]; at 33.0 µM 11% | [16]; at 100.0 µM 27% | [1]; at 1.2 µM -4% | [1]; at 3.7 µM -2% | [1]; at 11.0 µM -7% | [1]; at 33.0 µM 1% | [1]; at 100.0 µM 55% | [2]; at 1.2 µM -3% | [2]; at 3.7 µM -1% | [2]; at 11.0 µM 4% | [2]; at 33.0 µM 22% | [2]; at 100.0 µM 65% | [3]; at 1.2 µM 10% | [3]; at 3.7 µM 30% | [3]; at 11.0 µM -5% | [3]; at 33.0 µM 41% | [4]; [17] 3% | [5]; at 1.2 µM -3% | [5]; at 3.7 µM 0% | [5]; at 11.0 µM 6% | [5]; at 33.0 µM 30% | [5]; at 100.0 µM 69%
active: [6]; at 100.0 µM 72% | [8]; at 100.0 µM 74% | [10]; [18] 74% | [10]; at 100.0 µM 71% | [12]; at 100.0 µM 75% | [13]; [18] 74% | [13]; at 50.0 µM 78.8% | [16]; [18] 88% | [16]; at 50.0 µM 75% | [3]; at 100.0 µM 80% | [4]; [18] 89% | [4]; at 50.0 µM 73.2%
